Measurements: the supplement of paper PMC3334620
Whole data set: some 33,000 sequences, median “E-score (-0.5 to 0.5)” near -0.035, cut for the highest 2% near 0.35. The entries come from a sample that favours the highest values as a whole.

target: T1, Pdr3 (UniProt P33200); test: PBM E-score (8-mer binding enrichment) (E-score (-0.5 to 0.5)); higher = stronger / more preferred TF binding; conditions: protein concentration: 200 nM; construct: GST-full length
T1 sequence: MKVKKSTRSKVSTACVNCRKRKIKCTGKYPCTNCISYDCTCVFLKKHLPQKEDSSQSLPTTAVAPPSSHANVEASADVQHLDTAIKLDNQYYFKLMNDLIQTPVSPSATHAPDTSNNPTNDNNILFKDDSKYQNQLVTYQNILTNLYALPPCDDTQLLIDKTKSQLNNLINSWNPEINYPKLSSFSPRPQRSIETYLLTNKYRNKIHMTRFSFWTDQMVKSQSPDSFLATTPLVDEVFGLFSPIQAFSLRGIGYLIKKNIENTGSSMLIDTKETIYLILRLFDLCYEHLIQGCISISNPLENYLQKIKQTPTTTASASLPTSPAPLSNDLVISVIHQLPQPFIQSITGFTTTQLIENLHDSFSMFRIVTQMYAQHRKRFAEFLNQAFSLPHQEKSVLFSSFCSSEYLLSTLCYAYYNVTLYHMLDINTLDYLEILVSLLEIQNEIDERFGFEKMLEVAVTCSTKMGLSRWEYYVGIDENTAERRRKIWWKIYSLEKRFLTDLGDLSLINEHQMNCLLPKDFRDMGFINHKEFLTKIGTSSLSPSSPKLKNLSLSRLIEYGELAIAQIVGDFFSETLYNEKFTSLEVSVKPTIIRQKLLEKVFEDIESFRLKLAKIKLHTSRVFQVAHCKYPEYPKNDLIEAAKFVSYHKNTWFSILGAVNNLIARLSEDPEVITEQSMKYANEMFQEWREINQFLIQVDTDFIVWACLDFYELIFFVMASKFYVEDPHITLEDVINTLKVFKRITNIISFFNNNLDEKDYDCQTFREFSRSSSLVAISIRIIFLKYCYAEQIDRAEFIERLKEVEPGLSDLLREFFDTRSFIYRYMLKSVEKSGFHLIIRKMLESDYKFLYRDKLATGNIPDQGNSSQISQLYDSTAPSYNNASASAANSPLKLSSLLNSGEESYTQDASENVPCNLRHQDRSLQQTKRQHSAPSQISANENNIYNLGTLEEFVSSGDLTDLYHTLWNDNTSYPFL
Description: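 Universal 'all 10-mer' protein binding microarrays (Agilent AMADID 015681) probed with GST-tagged S. cerevisiae TFs (full-length or DBD) made by in vitro transcription/translation (PURExpress), about 100-200 nM. Bound TF was detected with fluorescent anti-GST. Each ungapped 8-mer (which stands for itself and its reverse complement) is scored by the PBM enrichment score (E-score), a modified Wilcoxon-Mann-Whitney statistic from -0.5 to +0.5, computed with the Universal PBM Analysis Suite. Scale: above 0.35 generally sequence-specific binding.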

| Sequence | PBM E-score |
| --- | --- |
| ATGACGGC | 0.141 |
| AGTCTGAT | -0.133 |
| ATTCGGAC | 0.275 |
| TCGTTCAA | -0.125 |
| GCGCGGAA | 0.464 |
| ATCTGATA | -0.18 |
| AGTTCCGA | 0.456 |
| GGAGGAAA | 0.0123 |
| ATCCGGTC | 0.215 |
| GGCGGCCC | -0.00494 |
| CGCTTAAC | 0.0421 |
| GAAACGAA | 0.0452 |
| CTCAACTA | -0.0622 |
| TCACGGCA | 0.193 |
| CCCGCCCG | 0.372 |
| CGCGGATC | 0.431 |
| ATGCGCGG | 0.355 |
| ACTTTCCG | 0.417 |
| ACCGCGAG | -0.00369 |
| TGGAAACA | -0.184 |
| TCTCGGAA | 0.444 |
| CTCAGTAC | -0.183 |
| CTTTTTTA | -0.0672 |
| ACGCCGGA | 0.289 |
| ACTCCGTC | 0.206 |

| Sequence | PBM E-score |
| --- | --- |
| CTCTCGGA | 0.358 |
| AGGGAACA | -0.0421 |
| CAACCCGG | 0.293 |
| ACAGAGCC | -0.128 |
| CATTCGGC | 0.145 |
| TCCATCAA | 0.0544 |
| ACAGTGAC | 0.0756 |
| AACGCATC | -0.139 |
| AGGCAGCA | -0.0599 |
| TCCAAGGA | -0.00825 |
| CATCGGAC | 0.143 |
| CCCGCATC | 0.0416 |
| AGTCCGCA | 0.203 |
| AATTCCAT | 0.156 |
| GGAGCACA | 0.0257 |
| CGCGGCTC | 0.344 |
| GGAACGCA | 0.275 |
| CGTGCTAG | -0.276 |
| AACTCCGG | 0.416 |
| AGGAACCG | 0.123 |
| AAACATGT | 0.00604 |
| ACGCGGCG | 0.209 |
| GTGCTTCA | -0.0273 |
| CCTTGACA | -0.209 |
| ACCGCGTC | 0.0777 |

| Sequence | PBM E-score |
| --- | --- |
| AACGGAAG | 0.423 |
| CCTATCCC | 0.188 |
| CGGAAGCA | 0.428 |
| CGATCTTC | 0.0584 |
| CTTCCTGA | 0.0336 |
| ACACCGGA | 0.357 |
| GGGAACAC | 0.183 |
| AGGAAAAC | 0.0846 |
| AAGACCAA | -0.0835 |
| ACATTCCT | -0.0606 |
| ACGGCGGA | 0.314 |
| ACCATACG | -0.0138 |
| CCGCCGGA | 0.415 |
| CAGGCACA | -0.171 |
| CGAGATAC | 0.128 |
| CGTTCCTC | 0.194 |
| ACCACGGA | 0.377 |
| CTACCGGC | -0.0343 |
| CATTCCGA | 0.421 |
| ATCGGAGA | 0.25 |
| ACGGGACG | 0.295 |
| ATCGGACG | 0.209 |
| TGGGATAA | -0.102 |
| TCCGGACA | 0.447 |
| AGTTCCTG | -0.0933 |

| Sequence | PBM E-score |
| --- | --- |
| CCATGGAA | 0.156 |
| TTACCGAA | 0.105 |
| CCGGAACC | 0.476 |
| ACACGGAC | 0.299 |
| ACTGAGAA | -0.121 |
| GTGCAAAA | -0.168 |
| CGTTCGAG | -0.0996 |
| TCGCTAGA | -0.125 |
| AGCCGGAA | 0.438 |
| ATGTCGTA | -0.238 |
| AATCCCGG | 0.407 |
| AAATCCGG | 0.39 |
| CTGAAATC | 0.0707 |
| CGGGACCA | 0.264 |
| GCGTAGCA | 0.0185 |
| GGGGTCAA | -0.0321 |
| AGTTCCGG | 0.464 |
| ACCCATGC | -0.0401 |
| GCTGCAAA | -0.0739 |
| GATACGGA | 0.357 |
| ATCCGGCC | 0.403 |
| CACACGGA | 0.304 |
| ACGCCGGC | 0.385 |
| GTGGCGGA | 0.271 |
| TCGGTAGA | -0.027 |

| Sequence | PBM E-score |
| --- | --- |
| CACGGAAG | 0.386 |
| CTCGGAGA | 0.312 |
| CCAATGCC | 0.0068 |
| GAGACTCC | 0.0113 |
| ATGCCGGC | 0.341 |
| ATGAGCTG | -0.0649 |
| GTACGGTA | 0.0177 |
| GCGGAAGC | 0.347 |
| CTTCTGGA | -0.0291 |
| TGCAATAA | -0.00943 |
| AGAAAGTG | -0.177 |
| ACGGAAGA | 0.373 |
| CGGGAACC | 0.312 |
| GGATTTGA | -0.0356 |
| CAGCGGAA | 0.429 |
| ACATGCTG | -0.158 |
| CGCGGTAG | 0.282 |
| GGGAACCC | 0.133 |
| ACTCCGAC | 0.255 |
| CCAGTTCC | 0.318 |
| AGCCGGGC | 0.137 |
| CATTCCCG | 0.274 |
| GAGGTCAC | -0.0512 |
| GTGCGGAA | 0.366 |
| ATCCGGTA | 0.168 |

| Sequence | PBM E-score |
| --- | --- |
| CGCTTCGC | -0.0359 |
| ACAGTTCC | 0.387 |
| CTGAGAAA | -0.236 |
| AGCAGACT | -0.189 |
| ACCCGGAC | 0.317 |
| CGCTCGGA | 0.359 |
| CCTGGAAG | -0.203 |
| ATTTCCGA | 0.338 |
| GGCACCCC | -0.0993 |
| AACGGAGG | 0.185 |
| ATTCCGGC | 0.448 |
| ACGCTTCG | 0.00401 |
| CCGTCTAG | 0.178 |
| AGCCCCAT | -0.0914 |
| CGGTCGAA | 0.0584 |
| ACCAAAAG | -0.176 |
| ATCAGCGC | 0.207 |
| GCGTGGAA | 0.0102 |
| ACCGGGTC | 0.184 |
| GCGGGAAA | 0.332 |
| CCGACGGA | 0.413 |
| GGGGAACA | -0.00834 |
| AACCACCC | -0.00213 |
| ATCCTATC | 0.0308 |
| CGAACGGA | 0.407 |

| Sequence | PBM E-score |
| --- | --- |
| AACCGCGT | 0.141 |
| CACCGGGA | 0.272 |
| ACGTCTTG | -0.178 |
| TAAACGTA | -0.137 |
| GCATCCTA | 0.00911 |
| CAACCGGG | 0.129 |
| ACTATCAC | -0.18 |
| AATTCCTG | -0.021 |
| CCCGCCGA | 0.305 |
| CGGTACCC | -0.0572 |
| GCGGGGCA | 0.129 |
| CTCCACGA | -0.144 |
| CCCGGCGA | 0.296 |
| AGAGGAAA | 0.0754 |
| TCAAGGAA | -0.0766 |
| CTAACAGA | -0.028 |
| ACGGACTC | 0.205 |
| CTCCCGGA | 0.386 |
| AAATTCCC | 0.144 |
| CAGCTCTA | -0.128 |
| AGTTCCCC | 0.0744 |
| GGCAGAAC | 0.123 |
| CCTTCCGC | 0.38 |
| TCGAGGCA | -0.123 |
| CCGTGGAC | 0.274 |

| Sequence | PBM E-score |
| --- | --- |
| ACCGGACT | 0.285 |
| ACGGAACA | 0.477 |
| ACGCTACC | -0.183 |
| GGCCGGCA | 0.367 |
| TCCGCAGA | 0.258 |
| AGGAAACA | -0.0166 |
| ATTTGCAG | -0.0031 |
| GGGCGGAA | 0.414 |
| CTGATAGA | -0.118 |
| CGGCACAA | 0.121 |
| CAACTTCC | 0.225 |
| ATGCTCTA | -0.211 |
| CGTGCGGA | 0.177 |
| ATGATGGC | 0.0224 |
| CGACCATA | 0.0144 |
| ACCACGGC | 0.135 |
| ATGGAACG | 0.0401 |
| CTGGCCAA | 0.0275 |
| ACAGGGTA | -0.12 |
| CGCACGGC | 0.142 |
| CCGGTTCA | 0.104 |
| CCCCCCAG | -0.372 |
| CCCGGGGA | 0.414 |
| GAGACTCA | -0.204 |
| TGCGGAAA | 0.357 |

| Sequence | PBM E-score |
| --- | --- |
| CGAACGAA | 0.0784 |
| CTAAGATC | -0.0406 |
| ATTGGCGA | -0.2 |
| GCCGCATA | 0.237 |
| GCGACGCA | -0.126 |
| CTTGGGCC | -0.0633 |
| AATCCGCG | 0.388 |
| AATCGGAG | 0.276 |
| AGCATAAG | -0.0742 |
| AATCCGTA | 0.165 |
| CTCTATGC | -0.0609 |
| GCCGGATA | 0.368 |
| CACGCGGC | -0.00292 |
| CGCGGTAA | 0.36 |
| ATCCGGCG | 0.323 |
| TGGATCAA | -0.168 |
| CGAAGAAC | 0.119 |
| TAACCGGA | 0.308 |
| AGCACCCT | -0.284 |
| CTCCGTAC | 0.162 |
| AGTCCCGA | 0.147 |
| AATCTGCT | -0.15 |
| AATTCCCT | -0.207 |
| ACCGGAGC | 0.356 |
| CGGATTCA | 0.179 |
